Assay results taken from PubChem BioAssay AID2228 (National Center for Advancing Translational Sciences (NCATS), 2010).
Activity calls are given as the source filed them.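 The calls were made as follows: active = any rise in protein melting temperature, meaning a thermal shift above zero; inactive = the rest.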

These compounds were tested against Luciferin 4-monooxygenase (Photinus pyralis) (UniProt P08659) (assay: Thermal Shift Assay for Inhibitors of FLuc (Firefly Luciferase, Photinus pyralis) in Presence of ATP). Conditions: Purified FLuc with ATP, SYPRO Orange thermal shift; at 200 µM; hits give high values.
Excerpt: Firefly (Photinus pyralis) luciferase (FLuc) is widely used as a reporter in biological assays. […] In order to determine if FLuc thermal stabilization parallels inhibitor potency, a fluorescence-based thermal denaturation assay was developed in this present study. An environmentally sensitive fluorescence dye, SYPRO Orange (Invitrogen, presently Life Technologies) was utilized to monitor the fluorescence change as a function of temperature. The dye preferentially binds to the hydrophobic regions of the protein, and its high signal-to-noise ratio, large Stokes shift and high excitation wavelength make it ideal for thermal shift application. In this assay, the melting temperature (Tm) (the inflection point of the protein melt transition) was assessed for each sample tested. Differences in the Tm between controls and compound-containing samples were determined (the thermal shift or delta Tm), and compounds were ranked by the degree of their thermal shift at the top concentration (200 uM). […] FLuc catalyzes light production in bioluminescent organisms. The reaction requires luciferin, ATP and O2 as substrate, and it includes the formation of a luciferyl-AMP intermediate and the subsequent production of light, AMP, oxyluciferin and CO2. In this study, PTC124 and analogues were evaluated for their potential to stabilize FLuc in the absence and presence of ATP. This particular BioAssay is in the presence of ATP. See related BioAssay "Thermal Shift Assay for Inhibitors of FLuc (Firefly Luciferase, Photinus pyralis) in the Absence of ATP" See [6] for more details on this assay and related studies. Welch, et al. PTC124 targets genetic disorders caused by nonsense mutations. Nature 447 (2007) 87-91. D.S. Auld, N. Thorne, W.F. Maguire, and J. Inglese, Mechanism of PTC124 activity in cell-based luciferase assays of nonsense codon suppression. Proc Natl Acad Sci U S A 106 (2009) 3585-90. D.S. Auld, N. Thorne, D.T. Nguyen, and J. Inglese, A specific mechanism for nonspecific activation in reporter-gene assays. ACS Chem Biol 3 (2008) 463-70. [4]F.H. Niesen, H. Berglund, and M. Vedadi, The use of differential scanning fluorimetry to detect ligand interactions that promote protein stability. Nat Protoc 2 (2007) 2212-21. J.R. de Wet, K.V. Wood, M. DeLuca, D.R. Helinski, and S. Subramani, Firefly luciferase gene: structure and expression in mammalian cells. Mol Cell Biol 7 (1987) 725-37. Auld, et al. Molecular Basis for the High Affinity Binding and Stabilization of Firefly Luciferase by PTC124. Proc Natl Acad Sci U S A, accepted.
Assay Protocol: 1.8 uM FLuc was tested in Tris-acetate buffer (pH 7.6) or phosphate buffer saline (pH 7.4). ATP final concentration was 2 mM. Compounds were tested at 200 uM. Data was captured on an iQ5 Real Time PCR Detection system (Bio-Rad) using a temperature range from 20 to 95C in increments of 1C and a ramping rate of 0.1C/s. Fluorescence intensity changes (Ex 490/Em 575 nm) were monitored with a charge-coupled device (CCD) camera. Buffer: 50 mM Tris-acetate, pH 7.6 (with or without 2 mM ATP); 1X PBS, pH 7.4 (with or without 2 mM ATP)

Chain of Luciferin 4-monooxygenase (Photinus pyralis) (P08659 whole entry, looked up): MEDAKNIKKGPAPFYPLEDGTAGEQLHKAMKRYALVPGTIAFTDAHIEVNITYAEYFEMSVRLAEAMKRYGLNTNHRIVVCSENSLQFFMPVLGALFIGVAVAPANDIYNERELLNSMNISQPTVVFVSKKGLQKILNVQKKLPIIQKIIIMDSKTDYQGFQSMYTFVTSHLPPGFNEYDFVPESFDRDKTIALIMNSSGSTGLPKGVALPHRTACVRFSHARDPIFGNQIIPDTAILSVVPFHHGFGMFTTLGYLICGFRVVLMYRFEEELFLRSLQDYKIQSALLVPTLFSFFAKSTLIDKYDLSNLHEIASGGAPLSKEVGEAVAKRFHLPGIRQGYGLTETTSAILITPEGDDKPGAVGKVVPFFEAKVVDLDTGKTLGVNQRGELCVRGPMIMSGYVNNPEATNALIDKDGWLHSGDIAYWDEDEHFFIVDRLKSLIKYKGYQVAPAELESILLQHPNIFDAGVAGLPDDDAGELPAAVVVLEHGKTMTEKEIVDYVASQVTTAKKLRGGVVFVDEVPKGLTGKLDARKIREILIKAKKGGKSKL

Thermal shift (delta Tm), active:
Nc1ncnc2c1ncn2[C@@H]1O[C@H](COP(=O)(O)OC(=O)c2cccc(-c3noc(-c4ccccc4F)n3)c2)[C@@H](O)[C@H]1O 12.6 C
O=C(O)c1cccc(-c2noc(-c3ccccc3F)n2)c1 13.1 C
O=C(O)c1ccccc1-c1noc(-c2ccccc2F)n1 5.48 C
O=C(O)c1cccc(-c2noc(-c3cccc(Cl)c3)n2)c1 11.8 C
NC(=O)c1ccccc1-c1noc(-c2ccccc2F)n1 3.72 C
NC(=O)c1cccc(-c2noc(-c3ccccc3F)n2)c1 6.12 C
O=C(O)c1ccc(-c2noc(-c3ccccc3F)n2)cc1 11.6 C
Fc1ccccc1-c1nc(-c2cccc(-c3nn[nH]n3)c2)no1 6.04 C
